Values joined by “and” are separate entries in the source; they are usually repeats but may differ in a detail not shown here. Identical values can stand only once. The whole screen tested about 5,500 compounds, of which about 2,000 (36%) were called active. Another 18% or so got no clear call; they are omitted. Rule as the data show it: active = normalized growth mostly below about 0.91 (no sharp cut-off); inconclusive = no clear call, values can overlap the other calls; inactive = mostly above about 0.92. Some of the results follow.
Test: chemical genetic growth profiling, strain panel (AID 1159580);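 also: tested at 20 µM; growth read once vehicle control cultures reached saturation at 30 °C; 1 = growth at the plate median or of vehicle wells; lower values mean less growth of the strain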
Conditions: S. cerevisiae deletion strains, growth OD

Measured: normalized growth

Cn1cnc2c1c(=O)[nH]c(=O)n2C
inactive: locus YAL013W, strain DEP1, hits give low values 1.01 | locus YAL021C, strain ccr4, hits give low values 0.952 | locus YAL026C, strain drs2, hits give low values 0.989 | locus YAL030W, strain snc1, hits give low values 0.985 | locus YAL040C, strain CLN3, hits give low values 0.992 | locus YBL061C, strain skt5, hits give low values 0.985 | locus YBR009C, strain hhf1, hits give low values 0.997 | locus YBR021W, strain FUR4, hits give low values 0.991 | locus YBR023C, strain chs3, hits give low values 1 | locus YBR171W, strain sec66, hits give low values 0.99 | locus YBR229C, strain ROT2, hits give low values 1.01 | locus YBR231C, strain swc5, hits give low values 0.985 | locus YBR279W, strain paf1, hits give low values 0.997 | locus YCL011C, strain gbp2, hits give low values 0.978 | locus YCL016C, strain dcc1, hits give low values 0.993 | locus YCL029C, strain bik1, hits give low values 1.03 | locus YCL061C, strain MRC1 (second series), hits give low values 1.01 | locus YCL061C, strain MRC1, hits give low values 0.984 | locus YCL069W, strain vba3, hits give low values 0.983 | locus YCR088W, strain abp1, hits give low values 0.991 | locus YDL005C, strain med2, hits give low values 0.989 | locus YDL035C, strain GPR1, hits give low values 1.01 | locus YDL040C, strain nat1, hits give low values 0.992 | locus YDL074C, strain BRE1, hits give low values 1.02 | locus YDL101C, strain DUN1, hits give low values 1.02 | locus YDL134C, strain PPH21, hits give low values 1.01 | locus YDL185W, strain tfp1, hits give low values 1.01 | locus YDL192W, strain arf1, hits give low values 1.01 | locus YDR001C, strain nth1, hits give low values 0.984 | locus YDR069C, strain doa4, hits give low values 0.959 | locus YDR101C, strain arx1, hits give low values 1.01 | locus YDR137W, strain rgp1, hits give low values 1.03 | locus YDR150W, strain NUM1, hits give low values 1.01 | locus YDR159W, strain sac3, hits give low values 0.973 | locus YDR162C, strain NBP2, hits give low values 1.01 | locus YDR195W, strain ref2 0.944 | locus YDR297W, strain sur2, hits give low values 0.991 | locus YDR318W, strain mcm21, hits give low values 1.03 | locus YDR334W, strain swr1, hits give low values 0.98 | locus YDR335W, strain msn5, hits give low values 0.976 | locus YDR363W, strain ESC2, hits give low values 0.998 | locus YDR388W, hits give low values 1.01 | locus YDR392W, strain spt3, hits give low values 0.993 | locus YDR502C, strain sam2, hits give low values 1 | locus YEL003W, strain gim4, hits give low values 0.988 | locus YEL037C, strain rad23, hits give low values 0.993 | locus YEL061C, strain CIN8 (second series), hits give low values 0.974 | locus YEL061C, strain CIN8, hits give low values 1.01 | locus YER002W, strain NOP16, hits give low values 1.04 | locus YER015W, strain faa2, hits give low values 0.981 | locus YER016W, strain bim1, hits give low values 0.991 | locus YER110C, hits give low values 1.01 | locus YER111C, strain swi4, hits give low values 0.985 | locus YER155C, strain BEM2 (second series), hits give low values 1 | locus YER155C, strain BEM2, hits give low values 1.01 | locus YER167W, strain BCK2, hits give low values 1.01 | locus YFR010W, strain ubp6, hits give low values 0.971 | locus YGL078C, strain dbp3, hits give low values 1.01 | locus YGL086W, strain mad1, hits give low values 1 | locus YGL167C, strain pmr1, hits give low values 0.976 | locus YGL173C, strain kem1, hits give low values 0.988 | locus YGL227W, strain vid30, hits give low values 0.994 | locus YGL240W, strain doc1, hits give low values 0.966 | locus YGL248W, strain PDE1, hits give low values 1.01 | locus YGL253W, strain hxk2, hits give low values 0.99 | locus YGR078C, strain PAC10, hits give low values 1.01 | locus YGR135W, strain pre9, hits give low values 1.02 | locus YGR229C, strain SMI1, hits give low values 1.02 and 1.05 | locus YGR252W, strain gcn5, hits give low values 1.01 | locus YHR013C, strain ard1, hits give low values 0.961 | locus YHR027C, strain rpn1, hits give low values 0.972 | locus YHR030C, strain SLT2, hits give low values 1.01 and 0.97 | locus YHR079C, strain IRE1 (second series), hits give low values 1.02 | locus YHR079C, strain IRE1, hits give low values 0.996 | locus YHR094C, strain hxt1, hits give low values 1.01 | locus YHR129C, strain ARP1, hits give low values 1.01 | locus YHR142W, strain chs7, hits give low values 0.999 | locus YHR200W, strain rpn10, hits give low values 1 | locus YIL066C, strain RNR3, hits give low values 1.02 | locus YIL073C, strain SPO22, hits give low values 1.05 | locus YIL125W, strain kgd1, hits give low values 1.01 | locus YIR030C, strain dcg1, hits give low values 1.01 | locus YJL092W, strain hpr5, hits give low values 0.989 | locus YJL095W, strain BCK1 (second series), hits give low values 0.996 | locus YJL095W, strain BCK1, hits give low values 1.03 and 0.985 | locus YJL115W, strain asf1, hits give low values 0.976 | locus YJL129C, strain trk1, hits give low values 0.963 | locus YJL134W, strain LCB3, hits give low values 1.01 | locus YJL154C, strain vps35, hits give low values 0.995 | locus YJL164C, strain tpk1, hits give low values 0.978 | locus YJL166W, strain qcr8, hits give low values 0.992 | locus YJL168C, strain set2, hits give low values 1.01 | locus YJL187C, strain SWE1 (second series), hits give low values 1.03 | locus YJL187C, strain SWE1, hits give low values 0.983 | locus YJR043C, strain POL32, hits give low values 1.01 | locus YJR066W, strain TOR1, hits give low values 0.963
